From PubChem BioAssay (NCATS)
Results filed as inconclusive are left out. Calls of active or inactive are those of the source. The call rests on the fitted dose curve; in most records, active means well fitted cell-killing curve with a large enough effect; inconclusive means small, poorly fitted or top-dose-only effect; inactive means no such curve, though single readings can be large or run the other way.

Experiment: qHTS of pediatric cancer cell lines to identify multiple opportunities for drug repurposing: Primary screen for SK-N-MC cells (AID 1347093)
Settings: SK-N-MC viability, CellTiter-Glo luminescence, 48 h; series mostly up to 46 µM
Description: Drug repurposing or repositioning has been offered as a strategy for drug development in oncology programs. This approach has special potential for childhood cancers and other rare or orphan diseases, where the expected return on new drug development has been a disincentive to pharmaceuticals.
In this project we exploit the poly-pharmacology of drugs to discover new indications via phenotypic screening of a panel of 19 well-characterized cell lines derived from solid tumors seen in children and adolescents. The goal is to identify approved drugs with previously unrecognized anticancer properties that has the potential to reveal new mechanisms and biological processes involved in carcinogenesis or drug resistance. We employed a titration-based paradigm (quantitative high-throughput screening or qHTS), where all compounds were tested at multiple concentrations for their effect on cell viability. Concentration-response curves (CRCs) were derived directly from the primary screen, and both potency and efficacy values were used to identify compounds with robust bioactivity profiles. We screened the NIH Chemical Genomics Center (NCGC) Pharmaceutical Collection (NPC) and Mechanism Interrogation Plate (MIPE) small molecule collections of approved and investigational compounds against these cell lines; and measured metabolically active cells after 48 hours of compound treatment as a proxy for cell viability.
Assay Submitter: Nathalia J. Martinez, National Center for Advancing Translational Sciences, National Institutes of Health, Rockville, MD, USA; email: natalia.martinez@nih.gov
[1] Shen, M et al. Quantitative high-throughput phenotypic screening of pediatric cancer cell lines identifies multiple opportunities for drug repurposing. Oncotarget 2017 Dec 19;9(4):4758-4772. PMID 29435139.
The cells were obtained from University of North Carolina (UNC), Pediatric Preclinical Testing Program (PPT), and Coriell Institute (CI).
qHTS cell viability assay:
Cells were assayed in growth media at a density of 500-1,000 cells/well. Five microliters of cells were dispensed into 1,536-well, white, solid-bottom, TC-treated plates (Greiner Bio One) using a multidrop dispenser and incubated at 37 degrees C, 5% CO2, under a humidified atmosphere for 5 hours. Twenty-three nanoliters of compounds and controls (neutral control DMSO or positive control bortezomib at final concentration of 2.3 µM) were subsequently transferred by Kalypsys pintool. For primary screens, the MIPE collection was tested at 11-point dilutions (final concentrations range from 0.78 nM to 46 µM) and the NPC collection at 8-point dilutions (final concentrations range from 0.59nM to 46 µM). Compounds tested in follow-up screens were assayed at 11-point dilutions. Cells were incubated for 48 hours, followed by addition of 3 uL of CellTiter-Glo (Promega). After a 15 min incubation at room temperature, samples were analyzed for luminescence intensity using a ViewLux High-throughput CCD imager equipped with clear filters.
Potency means the concentration at half of the fitted maximal effect.

| SMILES | Potency |
| --- | --- |
| O=c1[nH]nc(OCCCc2ccc(Cl)cc2)c(NCc2cccnc2)c1Br | 10.5 µM (active) |
| CC(C)(OCc1nn(Cc2ccccc2)c2ccccc12)C(=O)O | 26.4 µM (active) |
| CCCCC(F)(F)[C@@]1(O)CC[C@H]2[C@H](CC(=O)[C@@H]2CCCCCCC(=O)O)O1 | inactive |
| CC(C)(C)c1nc(-c2cccc(NS(=O)(=O)c3c(F)cccc3F)c2F)c(-c2ccnc(N)n2)s1 | 0.59 µM (active) |
| CCCCc1ccc(NS(=O)(=O)c2ccc(C)c(C(=O)N3CCN(c4cccc(C)c4C)CC3)c2)cc1 | 23.5 µM (active) |
| OC[C@H]1O[C@@H](Oc2ccc(O)cc2)[C@H](O)[C@@H](O)[C@H]1O | 13.2 µM (active) |
| Cc1cccc(Nc2nc(N[C@@H]3CCCC[C@H]3N)ncc2C(N)=O)c1 | 6.62 µM (active) |
| N#Cc1c(N(CC(=O)O)CC(=O)O)sc(C(=O)O)c1CC(=O)O | inactive |
| C=C[C@@H]1CN2CCC1C[C@@H]2C(O)c1ccnc2ccc(OC)cc12 (stereo not given in full) | inactive |
| C[C@@H](N)c1ccc(C(=O)Nc2ccnc3[nH]ccc23)cc1 | 26.4 µM (active) |
| O=C1NC(=O)C(=Cc2ccc(-c3ccc(F)cc3O)o2)S1 | 23.5 µM (active) |
| Cc1cnc(Nc2cccc(CN3CCOCC3)c2)nc1Nc1cccc(S(=O)(=O)NC(C)(C)C)c1 | 2.64 µM (active) |
| O[C@@H](COc1cccc2ncccc12)CN1CCN(C2c3ccccc3[C@@H]3[C@H](c4ccccc42)C3(F)F)CC1 (stereo not given in full) | 9.35 µM (active) |
| O=C1C(c2c(O)[nH]c3ccccc23)=Nc2ccccc21 | 0.118 µM (active) |
| C[C@@H]1CCO[C@H]2Cn3cc(C(=O)NCc4ccc(F)cc4F)c(=O)c(O)c3C(=O)N12 | inactive |
| CCn1c(-c2nonc2N)nc2cncc(CNC3CCNCC3)c21 | inactive |
| O=c1[nH]c(=O)n([C@H]2C[C@@H](O)[C@@H](CO)O2)cc1C(F)(F)F | 3.72 µM (active) |
| C[C@@H](O)[C@H]1C(=O)N2C(C(=O)OCOC(=O)C(C)(C)C)=C(SC3CN(C4=NCCS4)C3)[C@H](C)[C@H]12 | inactive |
| O=C(CCCN1CCN(c2ccc(F)cc2)CC1)NC1c2ccccc2CSc2ccccc21 (stereo not given) | 20.9 µM (active) |
| CC(C)(CO)[C@@H](O)C(=O)NCCC(=O)O | inactive |

| SMILES | Potency |
| --- | --- |
| CC[C@H](C)C(=O)O[C@H]1C[C@H](O)C=C2C=C[C@H](C)[C@H](CC[C@@H](O)C[C@@H](O)CC(=O)O)[C@H]21 | inactive |
| C#C[C@]1(O)CC[C@H]2[C@H]3CCc4cc(OC)ccc4[C@H]3CC[C@@]21C | 20.9 µM (active) |
| CC[C@]1(O)C[C@H]2CN(CCC3=c4ccccc4=N[C]3[C@@](C(=O)OC)(c3cc4c(cc3OC)N(C)[C@H]3[C@@](O)(C(N)=O)[C@H](O)[C@]5(CC)C=CCN6CC[C@]43[C@@H]65)C2)C1 | 0.0235 µM (active) |
| CC1(C)OC2CC3C4CC(F)C5=CC(=O)C=CC5(C)C4C(O)CC3(C)[C@]2(C(=O)CO)O1 (stereo not given in full) | inactive |
| C[C@@H]1C[C@H]2[C@@H]3CCC4=CC(=O)C=C[C@]4(C)[C@@]3(F)[C@@H](O)C[C@]2(C)[C@@]1(O)C(=O)CO | 0.001 µM (active) |
| CC1(COc2ccc3c(c2)ncn3-c2ccc3cccc(N4CCC(N)CC4)c3n2)COC1 | 0.001 µM (active) |
| CC(C)(F)C[C@H](N[C@@H](c1ccc(-c2ccc(S(C)(=O)=O)cc2)cc1)C(F)(F)F)C(=O)NC1(C#N)CC1 | inactive |
| CC1(C)[C@H]2CC[C@]3(C)[C@@H](C(=O)C=C4[C@@H]5C[C@@](C)(C(=O)O)CC[C@]5(C)CC[C@]43C)[C@@]2(C)CC[C@@H]1O | inactive |
| COc1c(C)c2c(c(O)c1CC=C(C)CCC(=O)OCCN1CCOCC1)C(=O)OC2 | 1.18 µM (active) |
| CCC(=O)OCC(=O)[C@@]1(OC(=O)CC)[C@@H](C)C[C@@H]2[C@H]3CCC4=CC(=O)C=C[C@]4(C)[C@@]3(F)[C@@H](O)C[C@@]21C | 0.0372 µM (active) |
| c1cc(OCCN2CCCCC2)cc(-c2n[nH]c3ccc(-c4ncn[nH]4)cc23)c1 | 16.6 µM (active) |
| COc1cc(C=CC(=O)O)ccc1O | 20.9 µM (active) |
| CC(C)(O)CC(=O)NCCn1ccc2ncnc(Nc3ccc(Oc4cccc(C(F)(F)F)c4)c(Cl)c3)c21 | 0.743 µM (active) |
| N=C1SC(=Cc2ccc(-c3ccc4c(c3)C(=O)NC4=O)o2)C(=O)N1c1ccc(Br)cc1 | inactive |
| O=C(O)C1=CO[C@@H](O[C@@H]2O[C@H](CO)[C@H](O)[C@H](O)[C@H]2O)[C@@H]2C(CO)=CC[C@H]12 | inactive |
| Cc1cc(C(C)Nc2ccccc2)c2nc(N3CCOCC3)cc(=O)n2c1 (stereo not given) | 0.132 µM (active) |
| C[C@@H](NC(=O)c1ncnc(N)c1Cl)c1ncc(C(=O)Nc2cc(C(F)(F)F)c(Cl)cn2)s1 | 16.6 µM (active) |
| C[C@H]1[C@H](O)O[C@@H]2O[C@@]3(C)CC[C@@H]4[C@H](C)CC[C@@H]1[C@@]24OO3 | 1.05 µM (active) |
| C[C@@H]1[C@H](O)[C@@H](C)C=CC=CC=CC=CC=CC=CC=C[C@H](O[C@@H]2O[C@H](C)[C@H](O)[C@H](N)[C@@H]2O)C[C@@H]2O[C@](O)(C[C@@H](O)C[C@@H](O)[C@H](O)CC[C@@H](O)C[C@@H](O)CC(=O)O[C@H]1C)C[C@H](O)[C@@H]2C(=O)O | 0.118 µM (active) |
| O=C(c1ccc(C=Cc2n[nH]c3ccccc23)cc1)N1CCNCC1 | 1.18 µM (active) |
